We go through 8 compounds from PubChem BioAssay (NCI).

Compounds without any hit were thinned out: in the full panel of roughly 83,000, 20% have a hit.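 Negative percent growth values reflect cell death: -40 means 40% of the cells present at the start died, and -100 means all died.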 Unmarked numbers belong to inactive results. Activity calls are given as the source filed them. How the source made its calls: active means growth percent below 10; inactive means the rest.

Among the test systems are HCT-15 colon; HT29 colon; SNB-75 CNS; SNB-19 CNS; U251 CNS; PC-3 prostate; SK-MEL-5 melanoma; UACC-62 melanoma; LOX IMVI melanoma; SK-MEL-28 melanoma; SK-MEL-2 melanoma; EKVX NSCLC; SN12C renal; UO-31 renal; TK-10 renal; ACHN renal; CAKI-1 renal; A498 renal; CCRF-CEM leukemia; MOLT-4 leukemia.
What all share (test): NCI-60 one-dose screen, 48 h (100 = growth as untreated, 0 = no growth, -100 = all killed)
Common to all, as to settings: 10 µM

For the compound `O=C(Cc1ccc2c(c1)CN(C1CCC(=O)NC1=O)C2=O)NCCc1ccccc1` (stereo not given), the growth in the experiment with HCT-15 colon is -0.692% (active); with HT29 colon it was 31.3%; in the experiment with SNB-75 CNS, 1.96% (active); in the experiment with SNB-19 CNS, 15.6%; with U251 CNS, 67.8%; in the experiment with PC-3 prostate, 11.9%. Besides, the growth is -54.2% (active) with SK-MEL-5 melanoma; 53.7% in the experiment on UACC-62 melanoma; 81.2% in the experiment with LOX IMVI melanoma; 37.4% with SK-MEL-28 melanoma; 26% in the experiment on SK-MEL-2 melanoma; 67.2% with EKVX NSCLC. In addition, the growth in the experiment on SN12C renal was 8.84% (active); in the experiment with UO-31 renal, -10.4% (active); with TK-10 renal it was 45.8%; in the experiment on ACHN renal, 48.9%; in the experiment on CAKI-1 renal, 63.6%; in the experiment on A498 renal it was 1.53% (active). Further, the figures for the growth in the experiment with CCRF-CEM leukemia and in the experiment with MOLT-4 leukemia were 10.6% and -13.2% (active), respectively.
In the case of `COc1ccc(N(C)c2cc(C#N)nc3ccccc23)cc1/C=C/C(=O)NO`, the growth in the experiment on HCT-15 colon is -59.4% (active); with HT29 colon, -19.5% (active); in the experiment on SNB-75 CNS, -24.6% (active); with SNB-19 CNS, -44.5% (active); with U251 CNS, -51% (active); with PC-3 prostate, -9.99% (active). Further, the growth is -67.5% (active) with SK-MEL-5 melanoma; -72.2% (active) in the experiment with UACC-62 melanoma; -97.6% (active) in the experiment with LOX IMVI melanoma; -73.8% (active) in the experiment on SK-MEL-28 melanoma; -80% (active) in the experiment on SK-MEL-2 melanoma; -54.6% (active) in the experiment with EKVX NSCLC. The growth in the experiment with SN12C renal was -51.4% (active); with UO-31 renal, -55.3% (active); in the experiment on TK-10 renal it was 23.7%; in the experiment with ACHN renal, -22.2% (active); in the experiment with CAKI-1 renal, -19.2% (active); in the experiment with A498 renal, 16.2%. For the same compound, the growth in the experiment on CCRF-CEM leukemia was 9.09% (active); in the experiment on MOLT-4 leukemia, -3.71% (active).
For the compound `O=C(c1ccc(O)cc1)C1[C@H](c2ccc(Br)cc2)[C@@H](c2ccccc2)NC12C(=O)Nc1ccccc12` (stereo not given in full), the growth with HCT-15 colon is 24.6%; in the experiment with HT29 colon, -9.34% (active); in the experiment with SNB-75 CNS, 46.5%; in the experiment on SNB-19 CNS it was 47.8%; in the experiment on U251 CNS, 22%; with PC-3 prostate, 32.1%. In addition, the growth was 30.1% in the experiment with SK-MEL-5 melanoma; 50.9% in the experiment with UACC-62 melanoma; -96.9% (active) with LOX IMVI melanoma; 78.5% in the experiment on SK-MEL-28 melanoma; 55.7% with SK-MEL-2 melanoma; 28% in the experiment on EKVX NSCLC. Further, the growth in the experiment on SN12C renal is 23.5%; in the experiment on UO-31 renal, 18.9%; with TK-10 renal, 35.9%; in the experiment on ACHN renal, 6.89% (active); in the experiment with CAKI-1 renal, 22.6%; with A498 renal, 37%. In addition, the growth in the experiment on CCRF-CEM leukemia was 36.3%; in the experiment with MOLT-4 leukemia, 16.3%.
Take `CC1=C(C(=O)OC(C)C)C(c2ccc(O)cc2)NC(=S)N1` (stereo not given): the growth in the experiment on HCT-15 colon was 102%; in the experiment with HT29 colon, 108%; in the experiment with SNB-75 CNS, 217%; in the experiment on SNB-19 CNS, 101%; in the experiment with U251 CNS, 102%; in the experiment with PC-3 prostate, 94.7%. Moreover, the growth with SK-MEL-5 melanoma was 106%; in the experiment on UACC-62 melanoma, 93.4%; in the experiment on LOX IMVI melanoma, 94.4%; in the experiment on SK-MEL-28 melanoma, 109%; with SK-MEL-2 melanoma, 99.2%; in the experiment on EKVX NSCLC it was 92.5%. For the same compound, the growth is 105% in the experiment on SN12C renal; 96.2% with UO-31 renal; 95.5% with TK-10 renal; 109% in the experiment on ACHN renal; 98% in the experiment on CAKI-1 renal; 138% in the experiment with A498 renal. Besides, the figures for the growth in the experiment with CCRF-CEM leukemia and in the experiment with MOLT-4 leukemia were 101% and 94.8%, respectively.
Regarding `COc1cc(NC(=O)CSc2nnc(-c3ccc4nc(-c5ccc(Cl)cc5)[nH]c4c3)o2)cc(OC)c1OC`, the growth in the experiment with HCT-15 colon is 43.3%; with HT29 colon, 61.7%; in the experiment on SNB-75 CNS, 93.7%; in the experiment on SNB-19 CNS, 86%; with U251 CNS, 77%; with PC-3 prostate it was 46.9%. For the same compound, the growth with SK-MEL-5 melanoma was 50.5%; in the experiment on UACC-62 melanoma, 37.8%; in the experiment with LOX IMVI melanoma it was 51.9%; in the experiment with SK-MEL-28 melanoma it was 70.5%; in the experiment with SK-MEL-2 melanoma, 93.4%; with EKVX NSCLC, 93.1%. The growth in the experiment with SN12C renal was 70.2%; with UO-31 renal, 63.8%; with TK-10 renal, 116%; in the experiment with ACHN renal, 66.1%; in the experiment with CAKI-1 renal, 67.8%; in the experiment on A498 renal it was 121%. Also, the growth with CCRF-CEM leukemia was 26.7%; with MOLT-4 leukemia, 25.1%.
On to `COc1ccc(CN2[C@@H](C(=O)NCc3ccc(C(=O)NO)cc3)Cc3c([nH]c4ccccc34)[C@@H]2C2CC2)cc1`, for which the growth with HCT-15 colon is 19.5%; with HT29 colon it was 10.9%; in the experiment on SNB-75 CNS, -12% (active); with SNB-19 CNS, 34.4%; in the experiment with U251 CNS it was 24.8%; in the experiment with PC-3 prostate it was 30.2%. For the same compound, the growth with SK-MEL-5 melanoma was -19.9% (active); with UACC-62 melanoma it was 3.09% (active); with LOX IMVI melanoma it was 11.7%; with SK-MEL-28 melanoma it was 24.8%; in the experiment with SK-MEL-2 melanoma, 12.2%; with EKVX NSCLC it was 28.9%. Also, the growth with SN12C renal is 29%; in the experiment on UO-31 renal it was 40.5%; in the experiment with TK-10 renal, 8.46% (active); in the experiment with ACHN renal, 35.5%; in the experiment with CAKI-1 renal, 22.5%; in the experiment with A498 renal, -5.06% (active). Moreover, the figures for the growth with CCRF-CEM leukemia and in the experiment on MOLT-4 leukemia were 15% and 11%, respectively.
As to `CO[C@H]1CSS[C@@H]1Cn1nc(-c2ccc(Oc3ccccc3)cc2)c2c(N)ncnc21`, the growth in the experiment with HCT-15 colon is 22.1%; in the experiment with HT29 colon it was 17.2%; in the experiment on SNB-75 CNS it was 104%; with SNB-19 CNS it was 29.6%; in the experiment on U251 CNS it was 24.6%; with PC-3 prostate, 41.2%. Further, the growth is -4.24% (active) in the experiment on SK-MEL-5 melanoma; -69.5% (active) in the experiment with UACC-62 melanoma; 36.8% with LOX IMVI melanoma; -35.8% (active) in the experiment on SK-MEL-28 melanoma; -34% (active) with SK-MEL-2 melanoma; 18% with EKVX NSCLC. For the same compound, the growth was 24.6% in the experiment with SN12C renal; 17.7% in the experiment on UO-31 renal; 0.0625% (active) in the experiment on TK-10 renal; 10% in the experiment with ACHN renal; 11.3% with CAKI-1 renal; 92.8% in the experiment with A498 renal. In addition, the growth was -16% (active) in the experiment on CCRF-CEM leukemia and -20.6% (active) with MOLT-4 leukemia.
As to `COc1ccc(-c2cc(C(=O)N=Nc3c(O)[nH]c4ccc(F)cc34)c3ccccc3n2)cc1`, the growth was 21.5% in the experiment on HCT-15 colon; 61.9% in the experiment on HT29 colon; 84.6% in the experiment on SNB-75 CNS; 44.1% in the experiment with SNB-19 CNS; 7.34% (active) in the experiment on U251 CNS; 76.6% in the experiment on PC-3 prostate. The growth is 72.4% in the experiment on SK-MEL-5 melanoma; 81.4% with UACC-62 melanoma; 24.1% with LOX IMVI melanoma; 81.1% with SK-MEL-28 melanoma; 128% in the experiment on SK-MEL-2 melanoma; 86.4% with EKVX NSCLC. Moreover, the growth in the experiment with SN12C renal is 65.5%; in the experiment on UO-31 renal, 67.6%; in the experiment on TK-10 renal, 120%; in the experiment with ACHN renal it was 68.1%; in the experiment with CAKI-1 renal it was 87.8%; in the experiment with A498 renal it was 128%. Also, the growth with CCRF-CEM leukemia is 44.2%; in the experiment on MOLT-4 leukemia, 21.9%.
